From the supplement of paper PMC3334620
Whole data set: some 33,000 sequences, median “E-score (-0.5 to 0.5)” near -0.0014, cut for the highest 2% near 0.25. This excerpt belongs to a sample that is enriched for the highest values.

The sequences below were run against T1, Cad1 (UniProt P24813) (assay: PBM E-score (8-mer binding enrichment) (E-score (-0.5 to 0.5)); higher = stronger / more preferred TF binding). Conditions: protein concentration: 100 nM; construct: GST-full length.
T1 sequence: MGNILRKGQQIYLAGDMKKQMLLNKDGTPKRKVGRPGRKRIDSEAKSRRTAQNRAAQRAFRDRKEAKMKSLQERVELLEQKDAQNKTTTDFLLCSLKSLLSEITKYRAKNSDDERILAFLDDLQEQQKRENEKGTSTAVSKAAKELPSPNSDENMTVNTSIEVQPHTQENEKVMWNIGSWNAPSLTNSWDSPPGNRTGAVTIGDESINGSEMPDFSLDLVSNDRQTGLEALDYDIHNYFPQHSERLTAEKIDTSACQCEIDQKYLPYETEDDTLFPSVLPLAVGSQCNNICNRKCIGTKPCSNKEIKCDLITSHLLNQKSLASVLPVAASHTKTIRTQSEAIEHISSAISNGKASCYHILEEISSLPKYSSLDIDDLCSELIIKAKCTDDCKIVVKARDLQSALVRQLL
Procedure: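 Universal 'all 10-mer' protein binding microarrays (Agilent AMADID 015681) probed with GST-tagged S. cerevisiae TFs (full-length or DBD) made by in vitro transcription/translation (PURExpress), about 100-200 nM. Bound TF was detected with fluorescent anti-GST. Each ungapped 8-mer (which stands for itself and its reverse complement) is scored by the PBM enrichment score (E-score), a modified Wilcoxon-Mann-Whitney statistic from -0.5 to +0.5, computed with the Universal PBM Analysis Suite. Scale: above 0.35 generally sequence-specific binding.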

Sequence | PBM E-score
TGCTTACA | 0.235
GTTGGAGA | -0.0985
AGAAGGTA | 0.103
TATAAGAA | 0.0437
CAGTAATA | 0.249
AGTAAGCC | 0.156
AAAGTTCT | 0.0926
ATTTCGAC | -0.0837
GTGCGCTA | 0.0718
GTCTGCTA | 0.218
TACAACTA | 0.0174
TGAAAGAA | 0.253
ATTATGTG | 0.25
ATGTCACC | 0.0545
CCCGGGTC | -0.242
AATCGATA | 0.288
ATATTTAC | 0.228
AATATAAA | 0.251
ATACCTAA | 0.227
GAGGTCGA | -0.153
ATAATTGA | 0.149
CTATACTA | 0.0535
ATTACGTG | 0.163
ATATATAA | 0.32
AGCAACCA | 0.0389

Sequence | PBM E-score
CCGGTAGC | -0.164
CCAACGCA | 0.0411
CCAACTAG | 0.0684
AGTTTTGG | 0.127
AGAGTTGG | -0.0857
CCCTCGAC | -0.0126
ATCGATTG | 0.299
CTTCACGC | 0.26
ATTAATGC | 0.167
TTGCACAA | 0.0972
CCACACGC | 0.131
GCTGACAA | 0.412
GTACGTGA | 0.0217
CATAGTAA | 0.141
CGCCGGCC | -0.124
ATAACAAG | 0.205
ATGAACGG | -0.0252
CAAGCGCC | -0.119
CCCACTCA | -0.193
TGGCGCCA | 0.198
TAAACGTA | 0.172
AATCGCGT | 0.107
ATTAGTTA | 0.362
ACAATTAC | 0.119
AAGCGCTG | 0.212

Sequence | PBM E-score
ATTAACAA | 0.201
ATACGTAC | -0.0354
ACACAGCG | 0.251
TCGCGAAA | 0.168
TCCACGGA | 0.282
CTTCCGGA | 0.0325
CGCCCTGC | -0.128
AAATTTAT | 0.171
GAGAGCCC | -0.458
CCTGGTAG | -0.209
AGGAGACT | -0.286
ACCCGCGC | 0.256
AATCGAAG | 0.182
GTGACTAA | 0.37
ATTAACTA | -0.00319
ACGTAATA | 0.311
ATTCACGC | 0.0118
ATATTATG | 0.268
AATAAATC | -0.0137
GAGGCTTA | -0.0175
AGGCAGGG | -0.133
GCTAAGCC | -0.109
AGCGATTC | -0.021
CAGTCTGA | 0.0314
AATGCGCA | 0.342

Sequence | PBM E-score
CCCGCGGC | 0.0319
CCGTTGGA | -0.182
ACACAGCC | 0.0823
ACTTATTA | 0.192
AATCATAC | 0.0986
AATATCCC | -0.00553
GCGCGCAA | 0.303
AAAATTAG | 0.269
ATCCTAAA | -0.12
AAAATAAC | -0.0367
GCTGGGCC | -0.297
TCGACAAA | 0.195
CTAGCCCA | -0.145
AGAACAGC | 0.00791
AATAACGG | 0.253
CGGGGGCC | -0.42
ACTACATA | 0.0142
CATAAACC | -0.0325
TCCCGCGA | 0.0875
GCAAATCA | 0.101
AAATATTC | 0.249
ATTCGCGC | 0.17
ACGTTAAC | 0.102
AGTAAGGG | 0.0236
AACCAATT | 0.297

Sequence | PBM E-score
CACCGCCC | -0.0109
GAAATTCA | 0.169
TAATAACA | 0.15
AGCAACGG | 0.0958
CTTGTACA | -0.0604
GTTATTAA | 0.291
AAAGGACT | -0.224
CATAGCGA | 0.051
CGCGAAGC | 0.219
AGCTAGCA | -0.0255
CAGAGCAA | -0.0906
CGCACTTC | -0.184
CAAACCGA | 0.0658
CACATAAG | 0.00562
ATATTATA | 0.164
CAACCGCG | 0.297
ACGTTTGA | 0.0358
TAGTAATA | 0.371
ACACGCGT | 0.258
AAAATAAA | 0.128
ATAATTAG | 0.285
GTGTCAAA | 0.163
TGTTATAA | 0.253
AGTGATGC | -0.0338
GTGACCAA | 0.0231

Sequence | PBM E-score
GCTACTAA | 0.0213
AGGCATTA | -0.16
GCGAAATA | -0.0552
AAGTCGAT | 0.0428
AATTAGTA | 0.316
CACGACAG | 0.0344
GCATAGAA | 0.0802
ACTATAGA | -0.00757
AGTAATAT | 0.346
GATTGTAC | -0.082
AGATAGAC | 0.0347
CTGTTGGC | -0.202
AAGCCCAC | -0.0637
CAAGCAAA | 0.0203
ACTGACAA | 0.264
AAGCCGGC | 0.149
CTATTTGC | -0.0458
AATATAGT | 0.281
GTTGCTGA | 0.111
ATCGTAAG | -0.0168
CGGCGCGC | 0.258
TTAACAAA | 0.0927
AAATTAGT | 0.273
ACGTCCGA | -0.0154
ATAAGCTA | -0.0126

Sequence | PBM E-score
ATTCCTTC | 0.105
ATGAGTAA | 0.286
CCGTAATC | 0.143
CAATTTGA | -0.0156
CATTAACA | 0.16
GTGCGGAA | 0.0803
ACTGACCA | -0.105
CTATTACC | -0.0596
ACGTCGGG | -0.269
TACGGATA | 0.116
CAAACCGG | -0.0831
AAAGCCAA | -0.0764
CCCTATAG | -0.143
AACCTTGG | -0.168
ACGAAAGT | 0.0253
AGCGGATA | -0.0234
CACTAATG | -0.0516
GACCAAGC | 0.0511
AAATCGGA | 0.171
ATATATCC | 0.297
CAACATAC | 0.132
ATGTAACC | -0.0284
GTATCAAA | 0.142
CTAACGGC | 0.00942
CTCTGAAC | -0.212

Sequence | PBM E-score
CACGTTTC | -0.176
CTTCAATC | -0.066
GATTGACC | -0.149
ATTAATTA | 0.263
ATAACGGA | 0.155
CATGCGCG | 0.202
CCGCAGAA | 0.179
TAAGCTTA | 0.378
AAGTAAGA | -0.215
ACACCTGC | 0.0761
ACATCATA | 0.105
AAACTCAA | 0.163
AGTCGGAA | 0.0204
AGGAAGTC | -0.225
CGCGCAGA | 0.287
CTTTGTTC | 0.0827
ATATATAT | 0.295
ACAAACAC | 0.262
CGAAGAGA | 0.106
ACTAAAAC | 0.116
AGTGCGAG | -0.0178
GCAATACC | -0.0457
CCCACACA | 0.00769
ATTCGTTC | 0.09
CCGCGCTC | 0.097

Sequence | PBM E-score
AATCCGGC | 0.104
ATTTATAA | 0.341
CTATCAAA | 0.0734
TATTAAAA | 0.194
CACCACAC | 0.151
ACTGCATC | -0.00501
ACATTATG | 0.0893
ACCATCAG | -0.00772
ATCCGGAA | 0.22
AATCTAGG | 0.00096
CCATCATA | -0.27
CTGACAAA | 0.444
CAATACCG | -0.0276
GACTCAAA | -0.0319
TAAATTTA | 0.154
GCGCAGAA | 0.262
GGGTCGTA | -0.236
ATGTTAAC | 0.0833
GTAATTAC | 0.33
AGAAGGCT | -0.299
CTGCATTA | 0.014
